Sampled rows, rich in hits. Any-hit rate of the full collection: about 9.4%.
ELG1 DNA repair – inhibitors of ELG1-dependent DNA repair in HEK293T cells. Potency, µM (top dose mostly 46.1 µM), without a hit: at the top dose activity change, negative = inhibition, hits mostly inhibitors. 330,000 tested, 2.3% active. HEK293T ELG1-luciferase reporter, luminescence, 16 h; DNA damage induced by 5-fluorouridine; also: % is scaled to controls: 0 for no effect and ±100 for the full control effect; nearly all actives have a fitted effect of over 55% in size
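Step one: seed 2,000 cells per well. Step two: pin-transfer compound or DMSO alongside 5-fluorouridine. Step three: incubate 16 hr, 37 °C, 5% CO2. Step four: add ONE-Glo, wait 30 min, read luminescence.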
NPC1 prom act – NPC1 promoter activation; Huh7 NPC1 promoter luciferase reporter, 24 h; Potency, µM (titrated, usually from 9.22 µM), inactives show top-dose activation, most hits filed as activators; 320,000 tested, 2.4% active; AID 485313; also: % of control where 0% means no effect; nearly all actives have a fitted effect of over 60% in size
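Cells: Huh7 expressing luciferase under the NPC1 promoter, 1500/well. Seeded 2 h, compound added, incubated 24 h at 37 °C. Luciferase reagent, 10 min ambient, then luminescence.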
ELG1 genotox – genotoxicity induction in ELG1-luciferase HEK293T cells; HEK293T ELG1-luciferase reporter, luminescence, 16 h; Potency, µM (doses to about 46 µM), for the others: at the highest dose activity change, positive = activation, most hits filed as activators; 330,000 tested, 1.3% active; AID 504466; also: % of control where 0% means no effect; nearly all actives have a fitted effect of over 60% in size
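DMSO vehicle served as control against compound-treated ELG1-luciferase HEK293T cells; exposure lasted 16 hr at 37 °C and 5% CO2, followed by ONE-Glo luminescence detection after 30 min.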
Rab9 prom act – activates the Rab9 promoter | Huh7 Rab9 promoter-luciferase reporter, luminescence, 24 h | Potency, µM (highest dose often 9.22 µM), inactives show at the highest dose activation, negative = inhibition, usual class: activators | 320,000 tested, 2.8% active | AID 485297; also: % of control where 0% means no effect; nearly all actives have a fitted effect of over 60% in size
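Huh7 reporter line, Rab9 promoter upstream of luciferase. Compound exposure 24 h at 37 °C in reduced-serum medium with 10% FBS. Read-out: luminescence.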
SMN2 splice enh – enhancers of SMN2 splice variant expression. HEK293 SMN2-luciferase splicing reporter, luminescence, 30-36 h. Potency, µM (highest dose often 46.1 µM), without a hit: top-dose activity change, positive = activation, hits mostly activators. 210,000 tested, 2.8% active; also: % of control where 0% means no effect; nearly all actives have a fitted effect of over 55% in size
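HEK293 cells carry an SMN2 minigene-luciferase reporter in which exon 7 inclusion puts luciferase in frame. Cells were seeded at 2000 cells/well, attached for 10-12 hours, then exposed to compounds for 30-36 hours at 37C before ONE-Glo luminescence.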
FLuc modulator – counter-screen for miR-21 project: firefly luciferase inhibitors or activators. purified FLuc, Km substrates, luminescence inhibition. Potency, µM (series often up to 57.5 µM), for the others: top-dose activity change, negative = inhibition, usual class: inhibitors. AID 588342. P08659. 360,000 tested, 6.9% active;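 also: plate controls were vehicle for no effect and reference inhibitor for full effect; nearly all actives have a fitted effect of over 55% in size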
Target sequence (P08659 whole entry, looked up): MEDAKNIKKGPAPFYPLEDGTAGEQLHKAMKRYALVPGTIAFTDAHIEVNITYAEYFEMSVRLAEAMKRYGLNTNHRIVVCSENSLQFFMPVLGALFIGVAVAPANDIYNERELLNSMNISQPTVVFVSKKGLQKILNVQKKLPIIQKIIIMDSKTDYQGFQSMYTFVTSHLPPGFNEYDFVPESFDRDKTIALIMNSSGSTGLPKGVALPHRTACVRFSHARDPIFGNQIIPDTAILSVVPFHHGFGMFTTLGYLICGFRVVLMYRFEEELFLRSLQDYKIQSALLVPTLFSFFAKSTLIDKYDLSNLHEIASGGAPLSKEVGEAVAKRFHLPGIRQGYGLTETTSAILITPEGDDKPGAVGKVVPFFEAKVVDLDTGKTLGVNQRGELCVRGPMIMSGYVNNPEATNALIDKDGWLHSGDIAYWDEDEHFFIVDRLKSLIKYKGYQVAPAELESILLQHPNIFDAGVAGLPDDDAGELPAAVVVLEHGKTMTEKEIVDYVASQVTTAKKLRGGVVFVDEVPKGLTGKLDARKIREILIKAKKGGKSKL
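Purified P. pyralis luciferase (10nM final) with 10uM D-luciferin and 10uM ATP (Km levels) in 50mM Tris acetate pH 7.5, 10mM Mg acetate, 0.01% Tween-20, 0.05% BSA; qHTS 6-point titration, ~60 µM downward; luminescence read.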
* marks the source's active call; other numbers are inactive results; ? = inconclusive; / = no result given; [ ] = another dose, or the depositor's remark. Calls follow the shape of the dose curve; as a rule, active = well fitted curve in the direction sought with a large enough effect; inconclusive = small, poorly fitted or top-dose-only effect, or another doubt; inactive = no such curve, though single readings can be large; an effect the other way counts as inactive or inconclusive. Potency is read from the fitted curve at half-maximal effect.

SMILES	ELG1 DNA repair	NPC1 prom act	ELG1 genotox	Rab9 prom act	SMN2 splice enh	FLuc modulator
CC(=O)Nc1nnc(SCc2ccc(F)cc2)s1	?	27%	?	28%	?	-3%
COc1cccc(-c2nc(CS(=O)(=O)CC(=O)NCc3ccc(C)cc3)c(C)o2)c1	/	/	/	/	-20%	3%
CC(=O)Nc1sc(N/N=C/c2ccc(C)cc2)nc1-c1ccc(C)cc1	0%	7%	10%	4%	/	8.5µM*
Cc1ccc(Cn2c(CNS(=O)(=O)c3cccc([N+](=O)[O-])c3)nc3cccnc32)cc1	/	/	/	/	/	-7%
COc1ccc(/C=C2\SC(=NCc3ccccc3)NC2=O)cc1	-17%	-2%	-1%	-2%	-10%	-13%
COc1ccc(-c2csc3ncnc(Sc4nnnn4C)c23)cc1	?	/	-8%	/	/	/
CNc1ccc(/C=C(\C#N)c2ccccn2)cc1[N+](=O)[O-]	?	2.8µM*	10µM*	1.3µM*	10µM*	-19%
Cc1cc(Cl)c2oc(C(=O)N(C)Cc3ccon3)c(C)c2c1	?	4µM*	18µM*	2.8µM*	/	13µM*
CCOC(=O)Cn1cc(/C=N/N2C(=O)C3C4C=CC(C4)C3C2=O)c2ccccc21 (stereo not drawn)	?	5%	8%	-1%	3%	15µM*
COc1ccccc1N1CCN(S(=O)(=O)c2ccc(-c3ccno3)cc2OC)CC1	/	/	/	/	/	-4%
CCCCOc1ccc(C(=O)N/N=C/c2cn[nH]c2-c2ccc(OC)c(OC)c2)cc1	?	-2%	-3%	-3%	-1%	12µM*
CC(=O)N1c2ccc(Cl)cc2C2OCCC2C1c1ccco1 (stereo not drawn)	-6%	1%	-1%	1%	/	-1%
Clc1ccc(-c2cn3cc(Br)ccc3n2)cc1Cl	?	4µM*	0.82µM*	2.2µM*	2.2µM*	0.21µM*
CC(=O)c1sc(N/N=C\c2ccc(N(C)C)cc2)nc1C	?	1.3µM*	4.6µM*	2.5µM*	/	1.3µM*
COc1ccccc1NC(=O)CSc1ncc2c(n1)-c1ccccc1N(Cc1ccccc1C)S2(=O)=O	/	/	/	/	/	-1%
O=C(Nc1cccc(C(=O)N2CCN(c3cccc(Cl)c3)CC2)c1)c1nsc2ccccc12	/	/	/	/	/	2.7µM*
COc1ccccc1NC(=O)c1cnc(SCC(=O)N2CCCc3ccccc32)n(C)c1=O	/	/	/	/	/	1.7µM*
COCCNC(=S)N/N=C(\C)c1ccccc1O	?	25%	5%	0%	29%	17µM*
CCOc1cc(C(=O)N2CC(=O)Nc3ccc(F)cc3C2c2ccccc2)cc(OCC)c1OCC (stereo not drawn)	/	/	/	/	-2%	-10%
COc1ccc(CNC(=O)Cn2c(=O)cc(-c3ccccc3)c3c(C)nn(C)c32)cc1	/	/	/	/	/	-14%
COc1cccc(/C=C/C(=O)NNC(=O)c2ccncc2)c1OC	?	5%	5%	8%	/	21µM*
Cc1cccc(-n2ncc3c(NNC(=O)c4ccco4)ncnc32)c1	-4%	2%	6%	11%	/	?
Cc1ccc(-c2noc(-c3cccs3)n2)cc1	?	2.8µM*	0.65µM*	0.79µM*	13µM*	0.6µM*
CCc1ccccc1NC(=O)Nc1cc(C(=O)NCc2ccc(OC)cc2)ccc1N1CCCC1	/	/	/	/	/	0%
COc1cc(/C=C2\CC/C(=C\c3ccc(OCCO)c(OC)c3)C2=O)ccc1OCCO	?	-3%	-4%	-2%	-24%	-9%
SMILES	ELG1 DNA repair	NPC1 prom act	ELG1 genotox	Rab9 prom act	SMN2 splice enh	FLuc modulator
c1ccc(CCNc2ccccn2)nc1	/	/	/	/	1%[9.22 µM]	/
CCCCn1c(SCC(=O)N2c3ccccc3CCc3ccccc32)nc2c1c(=O)n(C)c(=O)n2C	21µM*	-8%	-5%	0%	12%	3%
CCN(CC)CCNC(=O)c1[nH]c2ccccc2c1Sc1ccc(Cl)cc1	/	/	/	/	/	2%
Fc1ccc(/C=N/Nc2ccccn2)cc1	?	28%	?	3.5µM*	81%	11µM*
O=C(NCc1ccccc1F)C(=O)NCC(c1ccco1)S(=O)(=O)c1cccs1 (stereo not drawn)	/	/	/	/	/	0%
Cc1onc(-c2ccccc2Cl)c1-c1nc(-c2ccncc2)no1	2%	1%	2%	-4%	-11%	0%
Cc1cc(C)c(OCC(=O)N(Cc2ccc(N(C)C)cc2)CC2CCCO2)c(C)c1 (stereo not drawn)	/	/	/	/	5%	1%
CC(=O)NCCNc1ncnc2ccc(-c3ccc(C(=O)N(C)C)cc3)cc12	/	/	/	/	10%	/
Cc1ccc(-c2cc(C(=O)Nc3cccc(S(=O)(=O)N(C)C)c3)c3ccccc3n2)o1	?	-6%	-9%	16%	/	9.5µM*
Cn1cc(C(=O)NCCc2ccc(Cl)cc2)c(=O)c2cc(S(=O)(=O)N3CCOCC3)ccc21	/	/	/	/	-3%	-1%
Cc1ccc2nc3sc(C(=O)N4CCOCC4)c(N)c3cc2c1	?	0.25µM*	?	0.11µM*	-73%	0.12µM*
Cc1ccc(-c2cn3ccc(C)cc3n2)cc1	/	/	/	/	0.25µM*	0.15µM*
Nc1ccccc1Nc1cc(-c2ccccc2)nn1-c1ccccc1	?	10%	8%	16%	12%	17µM*
Cc1ccc(C(=O)OCc2nc3ccsc3c(=O)[nH]2)o1	?	13%	-1%	10%	/	3%
Cc1cc(N(C)C)ccc1N=Nc1ccc2ncccc2c1	?	3.2µM*	4.6µM*	0.89µM*	/	0.43µM*
c1ccc(-c2nc(-c3ccncc3)no2)cc1	/	/	/	/	?	12µM*
c1ccc(OCCSc2nnnn2-c2ccccc2)cc1	?	2.5µM*	3.7µM*	0.89µM*	16µM*	2.7µM*
CC(C)(C)CC(=O)Nc1nnc(-c2cccs2)s1	?	3.2µM*	12%	3.2µM*	13µM*	-18%
C/C(=N\Nc1ccc(F)cc1F)c1ccccc1O	?	2%	?	12%	7%	19µM*
Cc1ccc2nc(SC(C)C(=O)N3CCOCC3)[nH]c2c1 (stereo not drawn)	?	2.5µM*	?	3.2µM*	20µM*	24µM*
CC(=O)Nc1ccc2nc(NC(=O)CCc3ccccc3)sc2c1	7%	-2%	-2%	?	-1%	-16%
CCOC(=O)c1ccc(OCC2c3cc(OC)c(OC)cc3CCN2C(=O)c2ccc(S(=O)(=O)N3CCCC3)cc2)cc1 (stereo not drawn)	/	/	/	/	/	-1%
Cc1cc2nc3ccc(=[N+](C)C)cc-3sc2cc1N	0.65µM*	12%	-2%	14%	/	17µM*

Compound activity as filed in PubChem.
